D3 antag – blocks the human D3 dopamine receptor. max response, negative = inhibition, %. D3R cells, DiscoveRx beta-arrestin luminescence, antagonist mode; hits give low values. P35462. 360,000 compounds, 2.5% hits. AID 652054; in the data active = max response below about -50%; inconclusive = no clear call, values can overlap the other calls; also: % is scaled to controls: 0 for no effect and ±100 for the full control effect
Target sequence (P35462 whole entry, looked up): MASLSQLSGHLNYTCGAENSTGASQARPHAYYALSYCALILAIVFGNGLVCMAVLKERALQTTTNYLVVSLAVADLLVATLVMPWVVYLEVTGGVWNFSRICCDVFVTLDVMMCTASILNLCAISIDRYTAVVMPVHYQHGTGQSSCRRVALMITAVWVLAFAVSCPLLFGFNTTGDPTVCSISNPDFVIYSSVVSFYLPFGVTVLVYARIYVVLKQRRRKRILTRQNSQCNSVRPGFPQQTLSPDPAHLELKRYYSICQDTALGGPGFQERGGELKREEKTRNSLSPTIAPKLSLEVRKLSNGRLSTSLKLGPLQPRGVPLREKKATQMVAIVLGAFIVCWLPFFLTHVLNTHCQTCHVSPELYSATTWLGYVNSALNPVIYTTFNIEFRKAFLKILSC
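Cells expressing the human receptor were seeded at 1500 cells/well, incubated overnight at 37 degrees C in 5% CO2, then exposed to library compounds with dopamine controls for 90 minutes at 37 degrees C before luminescent detection.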
D3 ag – activates the human D3 dopamine receptor; D3R DiscoveRx beta-arrestin cells, luminescence, 90 min; max activation, %; 410,000 compounds, 0.58% hits; in the data active = max activation above about 30%; also: 0% is about no effect
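Agonist mode: compounds and dopamine controls were applied to plated cells for 90 min at 37 degrees C after an overnight attachment at 1500 cells/well. Luminescent read-out followed 30 - 60 minutes at room temperature with DiscoveRx detection reagent.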
IL1B secr inh – inflammasome signaling inhibition, IL-1 beta readout; activity change, % at 57.5 µM; 360,000 compounds, 4.7% hits; THP-1 LPS/ATP IL-1B secretion, AlphaLISA, 16 h; hits give low values; in the data active = activity change below about -50%; inconclusive = mostly about -30% to -49%; also: % is scaled to controls: 0 for no effect and ±100 for the full control effect
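Secreted IL-1B measured by AlphaLISA bead assay after 16 h compound exposure of THP-1 cells; compounds (final up to 57.5 uM) added 1 h before LPS (250 ng/mL) and ATP (1.25 mM) stimulation; lower signal means less secretion.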
ATXN2 expr inh – inhibitors of ATXN2 expression; HEK-293 ATXN2-luciferase reporter, luminescence, 24 h; AID 1745845; 360,000 compounds, 0.72% hits; Potency, µM (series often up to 57 µM), without a hit: at the highest dose activity change, negative = inhibition, actives largely listed as inhibitors; also: potency is read from the fitted curve at half-maximal effect; % is scaled to controls: 0 for no effect and ±100 for the full control effect; nearly all actives have a fitted effect of over 55% in size
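qHTS (up to 57 uM final) was run with 24 h compound exposure of reporter cells at 37 °C. Each well was multiplexed: SteadyGlo luminescence measured ATXN2-luciferase expression after a fluorogenic Gly-Phe-AFC viability readout (25 uM final).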
a7 integrin act – activators of alpha7 integrin expression for muscular dystrophy; alpha7betagal myoblasts, beta-gal FDG fluorescence, 48 h; Potency, µM (titrated, usually from 38.3 µM), for inactives: at the highest dose activation, usual class: activators; 350,000 compounds, 0.064% hits; AID 624291;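 also: potency is read from the fitted curve at half-maximal effect; 100% = response of the positive control SU9516; nearly all actives have a fitted effect of over 60% in size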
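alpha7betagal+/- myoblasts (passage 13, 250/well) treated 48 h at 37C with compounds at 1:260 dilution of DMSO stock. Lysed, then beta-galactosidase activity read as FDG fluorescence (ex 480/em 540) after 30 min, with pre-read for autofluorescence.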
ATXN viability – cell viability loss in ATXN counter-screen; Potency, µM (titrated, usually from 56.7 µM), actives largely listed as cytotoxic; S2 cells (HEK-293 line with an ATXN2-luciferase reporter) viability, CellTiter-Fluor protease fluorescence, 24 h; 400,000 compounds, 0.49% hits; also: potency is read from the fitted curve at half-maximal effect; nearly all actives have a fitted effect of over 40% in size
The depositor's hits bear a star; ! = a repeat was not active. Compounds with a hit are over-represented: about 7% of the library has one in this group of screens. Unless noted, calls follow the shape of the dose curve; as a rule, active = well fitted curve in the direction sought with a large enough effect; inconclusive = small, poorly fitted or top-dose-only effect, or another doubt; inactive = no such curve, though single readings can be large; an effect the other way counts as inactive or inconclusive.

`O=C(c1ccc([N+](=O)[O-])o1)N1CCN(c2nc3c(F)cc(F)cc3s2)CC1` gave D3 antag 0, D3 ag 2, IL1B secr inh -71*, ATXN2 expr inh inconclusive, a7 integrin act -47% and ATXN viability inconclusive.
`CCC/C(C#Cc1ccc(N(C)C)cc1)=C1/c2ccccc2C(=O)N1c1ccccc1` gave D3 antag 11, D3 ag 6, IL1B secr inh 4, ATXN2 expr inh 12% and a7 integrin act -24%.
Screening O=C1C(Cl)=C(NC(=O)c2ccccc2)C(=O)C(Cl)=C1NC(=O)c1ccccc1 returned D3 antag -71*, D3 ag -37, IL1B secr inh -99*, ATXN2 expr inh inconclusive, a7 integrin act -13% and ATXN viability inconclusive.
`COc1ccccc1N1CCN(C(=O)c2oc3ccc(F)cc3c2C)CC1` gave D3 antag 10, D3 ag 2, IL1B secr inh 33, ATXN2 expr inh -9%, a7 integrin act 1% and ATXN viability inactive.
Screening COc1ccc(NC(=S)N(Cc2ccc(N(C)C)cc2)Cc2ccco2)cc1 returned D3 antag 27, D3 ag 3, IL1B secr inh -76*, ATXN2 expr inh -6%, a7 integrin act -7% and ATXN viability inactive.
Cc1cccc(C)c1NC(=O)C1=C(O)c2ccccc2N(C)S1(=O)=O was read as D3 antag -52*, D3 ag 6, IL1B secr inh 9, ATXN2 expr inh 3%, a7 integrin act 0% and ATXN viability inactive.
Screening Cc1cc2c(Nc3ccccc3)ncnc2s1 returned D3 antag -61*, D3 ag -19, IL1B secr inh -24, ATXN2 expr inh 10%, a7 integrin act 41% and ATXN viability inactive.
For CCOC(=O)c1ccc(NC(=O)CN(c2ccc(C)cc2)S(=O)(=O)c2c(C)noc2C)cc1 the results were D3 ag 5, ATXN2 expr inh inconclusive and ATXN viability inconclusive.
Screening CC[C@]12c3[nH]c4ccc(OC)cc4c3CCN1C(=O)C(CC(=O)NCC13CC4CC(CC(C4)C1)C3)C[C@@H]2C(=O)N1CCN(C(=O)c2ccco2)CC1 (some centres undefined) returned D3 antag -5, D3 ag -36, IL1B secr inh -55*, ATXN2 expr inh inconclusive, a7 integrin act 10% and ATXN viability inconclusive.
For COc1ccc(-c2cc(-c3nnc(COC(=O)C4CC4C)o3)c3ccccc3n2)cc1OC (centres undefined) the results were D3 antag 34, D3 ag 50*, IL1B secr inh -53*, ATXN2 expr inh -2%, a7 integrin act -3% and ATXN viability inactive.
`COc1ccc(CCC(=O)N2CCN(S(=O)(=O)c3ccc(C)cc3)CC2)cc1` gave D3 antag -17, D3 ag -9, IL1B secr inh -22, ATXN2 expr inh -27%, a7 integrin act -12% and ATXN viability inactive.
Screening COC(=O)C1CCN(Cc2nnc(-c3ccccc3)o2)CC1 returned D3 antag 19, D3 ag 81*, IL1B secr inh 25, ATXN2 expr inh -15%, a7 integrin act 2% and ATXN viability inconclusive.
`CCOC(=O)Cn1cnc(C)c1` gave D3 antag 14, D3 ag 2, IL1B secr inh -10, ATXN2 expr inh 1%, a7 integrin act 14% and ATXN viability inconclusive.
Screening Cc1ccc(NC2=C(Cl)C(=O)OC2OC(=O)c2ccccc2)c(C)c1 (centres undefined) returned D3 antag -10, D3 ag -4, IL1B secr inh inconclusive, ATXN2 expr inh -17%, a7 integrin act -27% and ATXN viability inactive.
For Cc1cccc(C)c1-n1nnnc1C1c2ccccc2C(=O)N1CCC(C)C (centres undefined) the results were D3 antag 4, D3 ag 0, IL1B secr inh 0, ATXN2 expr inh 7% and ATXN viability inconclusive.
CCC(C)Sc1ccc(-c2nc3cnccn3c2NC2CCCCC2)cc1 (centres undefined) was read as D3 antag 74, D3 ag 26, IL1B secr inh -52*!, ATXN2 expr inh inconclusive and a7 integrin act 5%.
CCOC(=O)c1nnn(-c2nonc2N)c1-c1ccc(Cl)cc1 was read as D3 antag 9, D3 ag 11, IL1B secr inh 3, ATXN2 expr inh -6%, a7 integrin act -16% and ATXN viability inactive.
COc1ccc(NC(=O)c2cccc(S(=O)(=O)Nc3ccc(Br)cc3)c2)cn1 was read as D3 antag 11, D3 ag 15, IL1B secr inh -80*, ATXN2 expr inh -21%, a7 integrin act -20% and ATXN viability inactive.
For CCCCOc1ccc(Br)cc1/C(C)=N/NC1=NCCN1 the results were D3 antag -26, D3 ag -22, IL1B secr inh -113*, ATXN2 expr inh 18µM* and a7 integrin act -65%.
For COc1cccc(C(=O)N/N=C(\C)CC(=O)Nc2ccc(N(C)C)cc2)c1 the results were D3 antag 2, D3 ag -5, IL1B secr inh -89*, ATXN2 expr inh 9%, a7 integrin act 32% and ATXN viability inactive.
For COc1cc(CNCCN2CCOCC2)ccc1OCc1ccc(Cl)cc1 the results were D3 antag 26, D3 ag -2, IL1B secr inh inconclusive, ATXN2 expr inh 5%, a7 integrin act -60% and ATXN viability inactive.
CCOC(=O)[C@H]1[C@H]2COc3ccc(C)cc3[C@@H]2N2C(=O)c3cc(F)c(F)cc3NC(=O)[C@@]12C was read as D3 antag 44, D3 ag 7, IL1B secr inh -18, ATXN2 expr inh -8%, a7 integrin act -1% and ATXN viability inactive.
For O=C(Nc1cccc(OC(F)(F)F)c1)C1Cc2c(-c3ccc4c(c3)OCO4)ccnc2O1 (centres undefined) the results were D3 antag -55*, D3 ag -9, IL1B secr inh -5 and ATXN2 expr inh inconclusive.
Screening CCN1C(=O)c2cccc3c(NC(=O)c4ccc(S(=O)(=O)N5CCOCC5)cc4)ccc1c23 returned D3 antag 10, D3 ag 2, IL1B secr inh -2, ATXN2 expr inh 31%, a7 integrin act 9% and ATXN viability inactive.
`N#Cc1ccccc1NC(=O)CSc1nnc(-c2ccc(F)cc2)n1-c1ccccc1` gave D3 antag -27, D3 ag -2, IL1B secr inh -17, ATXN2 expr inh -13%, a7 integrin act -24% and ATXN viability inactive.
Screening Cc1ccc(C(NC(=O)C2CCN(CCCOc3ccccc3)CC2)c2ccccn2)cc1 (centres undefined) returned D3 antag -115*, D3 ag -12, IL1B secr inh inconclusive, ATXN2 expr inh -6% and ATXN viability inconclusive.
O=C(Cn1cncn1)N/N=C/c1ccc(Cl)cc1 was read as D3 antag 7, D3 ag 2, IL1B secr inh 6, ATXN2 expr inh 5%, a7 integrin act -37% and ATXN viability inactive.
For COC(=O)c1ccc(NC(=O)C(=O)NCCc2sc3nc(-c4ccc(OC)cc4)nn3c2C)cc1 the results were D3 ag 5.
For Cc1cccnc1NC(=O)CSc1ncnc2sc(C)c(C)c12 the results were D3 antag 18, D3 ag 5, IL1B secr inh -1, ATXN2 expr inh -12%, a7 integrin act -14% and ATXN viability inactive.

High-throughput results: PubChem BioAssay, National Center for Advancing Translational Sciences (NCATS)
